Among the data in PubChem BioAssay AID1628 (Sanford-Burnham Center for Chemical Genomics, 2009) are z-score values, retold here.

In all, about 190,000 compounds went through this assay and about 930 (0.49%) were called active.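 Rule for the calls: active = z-score of insulin promoter reporter brightness in nuclei below -3 at 5 µM, with at least 500 cells counted; inconclusive = wells with under 500 cells, flagged as toxic or sparse; inactive = the rest.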 Some of the results follow. Entries with a potency or affinity are not part of this list.

The experiment in a line: insulin promoter down-regulators in MIN6 cells, imaging, high-content screening, mouse beta cells (AID 1628). As to conditions: MIN6 insulin promoter GFP reporter, at 5 µM, stronger effect = lower value.
Consider `CC(Cc1ccccc1)NC(=O)CN1CCCC1=O` (stereo unspecified), for which the z-score was -3.46 (active).
With `c1ccc2c(N3CCNCC3)nsc2c1`, the z-score was 3.06 (inactive).
The figure for `CC(C)[C@H]1C(=O)O[C@H](C(C)C)C(=O)N(C)[C@@H](C(C)C)C(=O)O[C@H](C(C)C)C(=O)N(C)[C@@H](C(C)C)C(=O)O[C@H](C(C)C)C(=O)N1C` is -4.32 (active).
To `O=c1cc(C(F)(F)F)c2cc3c4c(c2o1)CCCN4CCC3` belongs 17.3 (inactive); to `NC(=O)OCCSc1nnc(-c2cccc(C(N)=S)c2)o1`, 1.36 (inactive).
In the case of `Cc1ccc(Cn2nnnc2CN2CCC(n3nnc4cc(C(F)(F)F)ccc43)CC2)cc1`, the z-score was -3.36 (active).
As for `COc1ccc(OCC(=O)N2CCN(C3CCC(c4ccccc4)CC3)CC2)cc1` (stereo unspecified), the z-score is -4.73 (active).
To `Cc1cc([N+](=O)[O-])c2ccccc2[n+]1[O-]` belongs -6.12 (active); to `CCCCCCn1c(=O)c(C(=O)Nc2ccncc2)c(O)c2ccccc21`, -5.74 (active).
Regarding `O=C(O)c1cccc2nc3ccccc3nc12`, the z-score was -0.32 (inactive).
Turning to `Cc1cc2c(C(F)(F)F)cc(=O)oc2c2c1NCCC2`, the z-score is 5.21 (inactive).
To `CCC(=NCCc1c[nH]c2ccccc12)c1c(O)n(C)c(=O)n(C)c1=O` belongs -5.98 (active).
For `COc1ccc(Cl)cc1NC1=NCC(C)S1` (stereo unspecified), the z-score is -4.13 (active).
The figure for `CN1CCN(c2ccc(/C=C3\C(=O)NC(=S)N(c4cccc(Br)c4)C3=O)o2)CC1` is 3.97 (inactive); for `Cc1cc(C=C2C(=O)NC(=O)NC2=O)c(C)n1-c1ccncc1` it is 2.32 (inactive); for `CCCCCn1c(=O)c(C(=O)Nc2cnccn2)c(O)c2ccccc21` it is -5.71 (active).
`CC1CCCC(C2(O)C(=O)Nc3ccccc32)C1=O` (stereo unspecified): the z-score is 5.61 (inactive).
To `CCC(=O)c1ccc(OC)c(OC)c1` belongs -0.74 (inactive); to `CCCCc1ccc2[nH]cc(CCN)c2c1`, 3.13 (inactive); to `CNCCc1c[nH]c2ccccc12`, -0.16 (inactive).
The figure for `CCCCn1c(O)c(C(=O)/C=C/c2c[nH]c3ccccc23)c(=O)[nH]c1=O` is 12.4 (inactive); for `N#Cc1ccccc1Cn1cc(C(=O)c2ccco2)c2ccccc21` it is -6.56 (active).
For `CN1C2CCC1CC(=NO)C2`, the z-score is 0.21 (inactive).
Regarding `CC1=NCCc2c1[nH]c1ccccc21`, the z-score is -0.55 (inactive).
Take `C=CCN1C(=O)/C(=C/c2ccc(N3CCOCC3)o2)C(=O)NC1=S`: the z-score is 3.53 (inactive).
To `CN1CCN(c2nc(Cl)ncc2F)CC1` belongs 4.91 (inactive); to `CCN(CC)c1ccc(/C=N/c2sc3c(c2C#N)C2CCN3CC2)c(O)c1`, 16.8 (inactive).
The figure for `O=C1Nc2ccc(Br)cc2C(c2ccccc2Cl)=NC1O` (stereo unspecified) is -0.25 (inactive).
Regarding `CN1C(=O)C(=Cc2ccc(N3CCCCC3)o2)C(=O)N(C)C1=S`, the z-score is 4.86 (inactive).
As for `CN1/C(=C\C=C2C(=O)NC(=S)NC2=O)C(C)(C)c2ccccc21`, the z-score is 14.4 (inactive).
As for `CN1CC=C2C(C#N)=C(N)C(C#N)(C#N)C(c3ccncc3)C2C1` (stereo unspecified), the z-score is 8.74 (inactive).
With `COc1ccccc1CN1CCN(C(=O)COc2ccccc2)CC1`, the z-score is -4.58 (active).
To `COc1ccc(-c2cc(-c3ccccc3)[n+](C)c(-c3ccccc3)c2)cc1` belongs -4.19 (active); to `O=C(/C=C/c1ccccc1)NCCc1cnc[nH]1`, -0.29 (inactive).
The figure for `O=C(/C=C/c1c[nH]c2ccccc12)c1c(O)n(CCc2ccccc2)c(=O)[nH]c1=O` is 16 (inactive); for `CCCCCCn1c(O)c(C=Nc2ccccc2N2CCOCC2)c(=O)[nH]c1=S` it is 3.25 (inactive).
The figure for `O=c1[nH]c(=O)n(-c2ccc(F)cc2)c(O)c1C=Nc1ccccc1N1CCCC1` is 4.37 (inactive); for `O=C1NC(=O)N(c2ccc3c(c2)OCO3)C(=O)/C1=C/c1cccs1` it is 1.66 (inactive).
With `Cn1c(=O)c2c(ncn2CCCl)n(C)c1=O`, the z-score was 0.35 (inactive).
For `Oc1c(Cl)cc(Cl)cc1CN1CCN(Cc2ccccc2)CC1`, the z-score was 2.17 (inactive).
In the case of `CCn1nc(/C=C/c2ccccc2)nc2c(=O)n(C)c(=O)nc1-2`, the z-score is -4.69 (active).
The figure for `CC(C)N1CCN(Cc2cccc([N+](=O)[O-])c2)CC1` is 2.53 (inactive); for `Nc1cc2nc3ccccc3nc2cc1N` it is 3.68 (inactive).
For the compound `CCCCCn1c(=O)c(C(=O)Nc2nc3ccccc3[nH]2)c(O)c2ccccc21`, the z-score is -3.26 (active).
To `COc1ccc(CC(=O)N2CCN(C)CC2)cc1` belongs 3.53 (inactive).
Take `CCCCCCn1c(O)c(C=NC2CCCCC2N)c(=O)[nH]c1=O` (stereo unspecified): the z-score was -0.8 (inactive).
Regarding `CC(=O)OC(C)(C)/C=C/C(=O)[C@](C)(O)[C@H]1[C@H](O)C[C@@]2(C)[C@@H]3CC=C4[C@H](C[C@H](O)C(=O)C4(C)C)[C@]3(C)C(=O)C[C@]12C`, the z-score was -4.32 (active).
The figure for `O=[N+]([O-])c1ccc(NCc2ccccc2)c2nonc12` is 13.4 (inactive).
Take `c1ccc2c(NC3=NCCS3)cccc2c1`: the z-score is -5.01 (active).
The figure for `CC(C)(C)c1nc(NCc2ccc3c(c2)OCO3)c2nnn(Cc3ccccc3Cl)c2n1` is 2.04 (inactive); for `CCc1ccccc1N1C(=O)/C(=C/c2ccc(N3CCN(C)CC3)o2)C(=O)NC1=S` it is 3.37 (inactive).
